Compounds with a hit are over-represented: about 13% of the library has one in this group of screens.
Lmaj promast = Leishmania major promastigote growth inhibition, primary screen; Leishmania major promastigotes, resazurin fluorescence viability; inhibition, % at 10 µM; 200,000 tested, 9% active; in the data active = inhibition above about 50%;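 note: promastigotes grown with compound for 44 hours at 28 °C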
RAM network inh = inhibitors of the yeast RAM network, primary screen, dse1pr::URA3 reporter, 5-FOA selection; AID 868, 2007; S. cerevisiae dse1pr::URA3 reporter, 5-FOA growth OD615, 2 d; analog-sensitive cbk1-as2 kinase mutant strain; 190,000 tested, 1.8% active; inhibition, % at 50 µM;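 active = inhibition above a set limit, 3 SD over mean compound inhibition, cut at about 8.4% in these data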;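 note: 0% = DMSO-only wells with no growth and 100% = 10 µM 1-NA-PP1 full growth; inhibition rescues growth on 5-FOA so higher OD means more RAM inhibition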
CHOP inh = inhibitors of CHOP promoter induction, primary screen, cell-based, unfolded protein response, luciferase reporter; CHO-K1 CHOP-promoter luciferase, tunicamycin-induced, 15-18 h; inhibition, % at 10 µM; 220,000 tested, 3.8% active; AID 2732, 2010;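 active = compounds that reduced the stress-induced luciferase reporter signal by more than about 70% of percent inhibition, limit read from the data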;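 note: 0% = tunicamycin plus vehicle and 100% = wells without tunicamycin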
WT yeast gro inh = growth inhibition of WT strain, primary screen, mitochondrial fusion inhibitor project, WT and mutant strains, chemical genetic; inhibition, % at 10 µM; AID 1362, 2008; 190,000 tested, 2.1% active; mitochondrial fusion phenotypic screen; in the data active = inhibition above about 58%; tested in S. cerevisiae
The depositor's hits bear a star; nt = not tested or not shown.

SMILES	Lmaj promast	RAM network inh	CHOP inh	WT yeast gro inh
Cc1ccc(Cn2c(Cc3ccccc3)nc3ccccc32)cc1	13	2	-19	71*
CC1CN(c2cc(-c3ccccc3)c3ccccc3n2)CC(C)O1 (stereo unspecified)	100*	2	46	76*
COc1ccc(NC(=S)NCc2cccs2)cc1	-2	1	4	3
COc1cccc(C(=O)NCc2ccc3c(c2)cc(C)n3C)c1	-2	10*	10	11
S=C(NC1CCCC1)N1CCN(C/C=C/c2ccccc2)CC1	81*	0	35	16
COc1cccc(OC)c1C(=O)NC(C)C12CC3CC(CC(C3)C1)C2 (stereo unspecified)	35	3	16	62*
Cc1cc(Cl)c(S(=O)(=O)N2CCN(c3ccc(F)cc3)CC2)cc1OCC(=O)NC1CCCCC1	-5	4	68	39
C/C(=N\NC(=O)C(=O)Nc1cccc(Cl)c1C)c1ccncc1	69*	0	28	-9
O=S(=O)(c1ccc(OCC(O)CNC23CC4CC(CC(C4)C2)C3)c(Cl)c1)N1CCOCC1 (stereo unspecified)	94*	3	29	-5
O=C(NCc1nnc(SCC(=O)N2CCOCC2)o1)c1ccccc1F	-7	1	5	-1
Cc1cc(C)cc(OCC(=O)Nc2cccc(-c3nnc(-c4ccco4)o3)c2)c1	8	5	22	17
Cc1c(NC(=O)CSc2ncnc3ccccc23)c(=O)n(-c2ccccc2)n1C	-4	0	16	-1
COc1ccc(OC)c(NC(=O)CNC(=O)Cn2c(C)cc3ccccc3c2=O)c1	-5	1	4	-3
CCCCCn1c(SCC(=O)OCC)nc2cc(C(=O)N3CCC(C(N)=O)CC3)ccc2c1=O	-5	1	26	-15
CSc1nnc(-c2ccc(C(F)(F)F)nc2C)o1	nt	nt	-6	nt
S=C(NCCc1cnc[nH]1)NC1CCCC1	-6	3	39	-9
O=C(CCCn1c(SCC(=O)c2ccc(Cl)cc2)nc2ccccc2c1=O)NCc1ccco1	3	8.5*	40	-9
COc1cc2c(cc1Cl)/C(=C\CCN(C)C)c1ccccc1S2	100*	-1	23	53
CCOC(=O)c1cc(C(=O)OCC)c2cc(Br)ccc2n1	-4	7	88*	0
CCOc1ccc(NC(=O)Nc2cc(OCC(F)(F)F)cc(OCC(F)(F)F)c2)cc1	14	4	73*	4
COc1ccc(CCN(Cc2nc(-c3ccccc3)no2)Cc2nc(-c3ccccc3)no2)cc1OC	-4	9.0*	-7	3
CCOc1ccc(C(=O)CC(=O)C(=O)NCCc2ccc(OC)c(OC)c2)cc1	60*	1	25	9
CCOC(=O)CS(=O)(=O)c1nc(-c2ccccc2)cc(C(F)(F)F)n1	0	-2	nt	14
c1ccc(CN2CCC(N3CCN(Cc4ccc5c(c4)OCO5)CC3)CC2)cc1	nt	nt	-8	nt
CC1(C)CC(=O)c2c(O)cc(OCc3ccc([N+](=O)[O-])cc3)cc2O1	-6	7	-5	83*
SMILES	Lmaj promast	RAM network inh	CHOP inh	WT yeast gro inh
CCOc1ccc(NC(=O)C(Cc2ccccc2)N2C(=O)c3cccc4cccc(c34)C2=O)cc1 (stereo unspecified)	-2	3	-6	2
CCN(CC)c1ccc(N=Cc2ccc([N+](=O)[O-])o2)cc1	91*	3	-45	32
OCCC1CN(C2CSCCSC2)CCN1Cc1ccccc1 (stereo unspecified)	-1	2	-4	9
O=C(Nc1nc(-c2ccccc2)cs1)c1ccc2c(c1)S(=O)(=O)c1ccccc1C2=O	-4	3	16	17
COc1cccc(OC)c1C(=O)Nc1cccnc1	-7	0	-1	-3
Clc1cccc(CSC2=NCCCN2)c1	60*	0	3	0
CCOC(=O)c1ccc(NC(=S)N(CCCN2CCN(CC)CC2)Cc2cccs2)cc1	14	3	27	8
COc1ccc(NC(=O)c2cc3c(Cl)nc4ccccc4c3s2)cc1OC	-4	5	22	2
CN(C)S(=O)(=O)c1ccc(N2CCCC2)c(C(=O)Nc2nc(-c3cc(F)ccc3F)cs2)c1	84*	9.2*	21	15
Nc1n[nH]c(CO)n1	nt	nt	-8	nt
CC(NS(=O)(=O)c1ccc(OCC(=O)Nc2cccc([N+](=O)[O-])c2)cc1)c1ccccc1 (stereo unspecified)	38	4	-12	-2
Cc1ccccc1Cn1c(=O)n(Cc2ccco2)c(=O)c2ccccc21	27	3	88*	19

Compound activity deposited in PubChem BioAssay by several laboratories.
